# Test results from the supplement of paper PMC11732987, “Enantioselective OTUD7B fragment discovery through chemoproteomics screening and high-throughput optimisation” (Communications Chemistry, 2025).
# Values without a mark were called inactive.
# How the values were obtained:
# Test in all cases: log2 ratio of Biotin-Ahx-Ub-VS probe labelling (compound/DMSO); higher = less target engagement, active = hit call of the paper (q ≤ 0.05, log2 ratio ≤ -1)
# Settings in all cases: treatment time: 3 h
# [1] = compound: CCC1N(CCc2sccc12)C(=O)CCl
# How it was run: (§1)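 Compound at 50 or 200 µM, or DMSO, was applied for 3 h in triplicate to HEK293T lysate (495 µg per sample, Tris/CHAPS/IGEPAL buffer with protease inhibitors), after which Biotin-Ahx-Ub-VS was added at 0.5 µM final for 1 h. The labelled DUBs were pulled down with NeutrAvidin, digested with LysC and trypsin, and run by diaPASEF LC-MS/MS. Ratios are averaged base-two logs of compound over DMSO from median-normalised label-free quantities by unpaired t-test, counting only proteins with at least 2 unique peptides.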
# [2] = compound: CN1c2ccccc2C(CS1(=O)=O)NC(=O)CCl
# How it was run: as §1
# [3] = compound: Cl.ClCC(=O)N1CCc2ncncc2C1
# How it was run: as §1
# [4] = compound: Cl.Cn1ncc2C(CCCc12)NC(=O)CCl
# How it was run: as §1
# [5] = compound: ClCC(=O)NC1CCOc2ccccc12
# How it was run: as §1
# [6] = compound: ClCC(=O)NC1CCCc2ccccc12
# How it was run: (§2)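 Each value is an average ratio of compound to vehicle, calculated by unpaired t-test. Lysate from HEK293T cells (495 µg per sample) was incubated in triplicate with compound over a concentration range or vehicle for 3 h and then with Biotin-Ahx-Ub-VS (0.5 µM final) for 1 h. Probe-labelled deubiquitinases were captured on NeutrAvidin, digested and run by diaPASEF LC-MS/MS, with Spectronaut label-free quantities normalised to the global median. Ratios are log2, and only proteins with at least two unique peptides were used.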
# [7] = compound: ClCC(=O)N[C@@H]1CCCc2ccccc12
# How it was run: as §2
# [8] = compound: ClCC(=O)N[C@H]1CCCc2ccccc12
# How it was run: as §2
# [9] = compound: CCC1N(CCc2cc(OC)c(Cl)cc12)C(=O)CCl
# How it was run: as §1
# [10] = compound: CCCC1N(CCc2cc(OC)c(OC)cc12)C(=O)CCl
# How it was run: as §1
# [11] = compound: CN(Cc1cccc(Br)c1)C(=O)CCl
# How it was run: as §1
# [12] = compound: CN(Cc1ccccc1)C(=O)CCl
# How it was run: as §1
# [13] = compound: COc1ccc(CN(C)C(=O)CCl)cc1
# How it was run: as §1
# [14] = compound: COc1cccc(CN(CCCc2ccccc2)C(=O)CCl)c1
# How it was run: as §1
# [15] = compound: ClCC(=O)N1CCc2cc(Cl)c(Cl)cc2C1
# How it was run: as §1
# [16] = compound: ClCC(=O)N1CCc2nc(ncc2C1)-c1ccccc1
# How it was run: as §1
# [17] = compound: ClCC(=O)N1CCc2nocc2C1
# How it was run: as §1
# [18] = compound: ClCC(=O)N1CCc2scc(Br)c2C1
# How it was run: as §1
# [19] = compound: ClCC(=O)NC(C1CCCC1)c1cccs1
# How it was run: as §1
# Sequence of UniProt P62068 (P62068 whole entry): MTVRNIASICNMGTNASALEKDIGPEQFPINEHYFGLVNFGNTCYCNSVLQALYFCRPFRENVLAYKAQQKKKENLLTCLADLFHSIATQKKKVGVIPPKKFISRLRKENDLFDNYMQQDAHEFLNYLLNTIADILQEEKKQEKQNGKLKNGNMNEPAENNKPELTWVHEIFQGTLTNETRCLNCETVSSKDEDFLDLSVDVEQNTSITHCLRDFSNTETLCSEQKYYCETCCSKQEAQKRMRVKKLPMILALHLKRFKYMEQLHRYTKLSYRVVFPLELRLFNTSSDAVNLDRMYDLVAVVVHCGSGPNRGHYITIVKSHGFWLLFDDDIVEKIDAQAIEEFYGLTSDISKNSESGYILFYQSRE
# Sequence of UniProt P09936 (P09936 whole entry, looked up): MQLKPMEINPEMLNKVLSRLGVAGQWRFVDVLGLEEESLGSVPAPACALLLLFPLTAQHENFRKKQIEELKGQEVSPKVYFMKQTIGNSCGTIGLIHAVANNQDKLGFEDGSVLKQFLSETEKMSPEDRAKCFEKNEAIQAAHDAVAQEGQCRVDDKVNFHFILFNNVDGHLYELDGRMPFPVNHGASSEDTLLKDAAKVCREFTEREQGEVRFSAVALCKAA
target,measurement,setting,value
USP46 (UniProt P62068),log2 ratio of Biotin-Ahx-Ub-VS probe labelling,[1]; compound concentration: 50uM,0.00875
same,log2 ratio of Biotin-Ahx-Ub-VS probe labelling,[1]; compound concentration: 200uM,-0.386
same,log2 ratio of Biotin-Ahx-Ub-VS probe labelling,[2]; compound concentration: 50uM,-0.283
same,log2 ratio of Biotin-Ahx-Ub-VS probe labelling,[2]; compound concentration: 200uM,-0.392
same,log2 ratio of Biotin-Ahx-Ub-VS probe labelling,[3]; compound concentration: 50uM,-0.496
same,log2 ratio of Biotin-Ahx-Ub-VS probe labelling,[3]; compound concentration: 200uM,-0.363
same,log2 ratio of Biotin-Ahx-Ub-VS probe labelling,[4]; compound concentration: 50uM,0.0697
same,log2 ratio of Biotin-Ahx-Ub-VS probe labelling,[4]; compound concentration: 200uM,-0.0122
same,log2 ratio of Biotin-Ahx-Ub-VS probe labelling,[5]; compound concentration: 50uM,-0.118
same,log2 ratio of Biotin-Ahx-Ub-VS probe labelling,[5]; compound concentration: 200uM,-0.18
same,log2 ratio of Biotin-Ahx-Ub-VS probe labelling,[6]; compound concentration: 0.78uM,-0.00158
same,log2 ratio of Biotin-Ahx-Ub-VS probe labelling,[6]; compound concentration: 1.56uM,-0.0881
same,log2 ratio of Biotin-Ahx-Ub-VS probe labelling,[6]; compound concentration: 3.13uM,-0.475
same,log2 ratio of Biotin-Ahx-Ub-VS probe labelling,[6]; compound concentration: 6.25uM,-0.276
same,log2 ratio of Biotin-Ahx-Ub-VS probe labelling,[6]; compound concentration: 12.5uM,-0.393
same,log2 ratio of Biotin-Ahx-Ub-VS probe labelling,[6]; compound concentration: 25uM,-0.421
same,log2 ratio of Biotin-Ahx-Ub-VS probe labelling,[6]; compound concentration: 50uM,-0.311
same,log2 ratio of Biotin-Ahx-Ub-VS probe labelling,[6]; compound concentration: 100uM,0.116
same,log2 ratio of Biotin-Ahx-Ub-VS probe labelling,[6]; compound concentration: 200uM,-0.326
same,log2 ratio of Biotin-Ahx-Ub-VS probe labelling,[7]; compound concentration: 0.78uM,-0.158
same,log2 ratio of Biotin-Ahx-Ub-VS probe labelling,[7]; compound concentration: 1.56uM,-0.00787
same,log2 ratio of Biotin-Ahx-Ub-VS probe labelling,[7]; compound concentration: 3.13uM,0.116
same,log2 ratio of Biotin-Ahx-Ub-VS probe labelling,[7]; compound concentration: 6.25uM,0.0618
same,log2 ratio of Biotin-Ahx-Ub-VS probe labelling,[7]; compound concentration: 12.5uM,0.00378
same,log2 ratio of Biotin-Ahx-Ub-VS probe labelling,[7]; compound concentration: 25uM,-0.153
same,log2 ratio of Biotin-Ahx-Ub-VS probe labelling,[7]; compound concentration: 50uM,-0.14
same,log2 ratio of Biotin-Ahx-Ub-VS probe labelling,[7]; compound concentration: 100uM,-0.166
same,log2 ratio of Biotin-Ahx-Ub-VS probe labelling,[7]; compound concentration: 200uM,-0.243
same,log2 ratio of Biotin-Ahx-Ub-VS probe labelling,[8]; compound concentration: 0.78uM,0.11
same,log2 ratio of Biotin-Ahx-Ub-VS probe labelling,[8]; compound concentration: 1.56uM,-0.348
same,log2 ratio of Biotin-Ahx-Ub-VS probe labelling,[8]; compound concentration: 3.13uM,-0.0607
same,log2 ratio of Biotin-Ahx-Ub-VS probe labelling,[8]; compound concentration: 6.25uM,-0.153
same,log2 ratio of Biotin-Ahx-Ub-VS probe labelling,[8]; compound concentration: 12.5uM,0.0225
same,log2 ratio of Biotin-Ahx-Ub-VS probe labelling,[8]; compound concentration: 25uM,-0.138
same,log2 ratio of Biotin-Ahx-Ub-VS probe labelling,[8]; compound concentration: 50uM,0.0154
same,log2 ratio of Biotin-Ahx-Ub-VS probe labelling,[8]; compound concentration: 100uM,-0.107
same,log2 ratio of Biotin-Ahx-Ub-VS probe labelling,[8]; compound concentration: 200uM,-0.288
same,log2 ratio of Biotin-Ahx-Ub-VS probe labelling,[9]; compound concentration: 50uM,-0.0362
same,log2 ratio of Biotin-Ahx-Ub-VS probe labelling,[9]; compound concentration: 200uM,-1.5 (active)
same,log2 ratio of Biotin-Ahx-Ub-VS probe labelling,[10]; compound concentration: 50uM,-0.446
same,log2 ratio of Biotin-Ahx-Ub-VS probe labelling,[10]; compound concentration: 200uM,-0.735
same,log2 ratio of Biotin-Ahx-Ub-VS probe labelling,[11]; compound concentration: 50uM,-0.406
same,log2 ratio of Biotin-Ahx-Ub-VS probe labelling,[11]; compound concentration: 200uM,-0.773
same,log2 ratio of Biotin-Ahx-Ub-VS probe labelling,[12]; compound concentration: 50uM,-0.252
same,log2 ratio of Biotin-Ahx-Ub-VS probe labelling,[12]; compound concentration: 200uM,-1.01 (active)
same,log2 ratio of Biotin-Ahx-Ub-VS probe labelling,[13]; compound concentration: 50uM,-0.0785
same,log2 ratio of Biotin-Ahx-Ub-VS probe labelling,[13]; compound concentration: 200uM,-0.634
same,log2 ratio of Biotin-Ahx-Ub-VS probe labelling,[14]; compound concentration: 50uM,-0.32
same,log2 ratio of Biotin-Ahx-Ub-VS probe labelling,[14]; compound concentration: 200uM,-1.33 (active)
same,log2 ratio of Biotin-Ahx-Ub-VS probe labelling,[15]; compound concentration: 50uM,-0.575
same,log2 ratio of Biotin-Ahx-Ub-VS probe labelling,[15]; compound concentration: 200uM,-2.77 (active)
same,log2 ratio of Biotin-Ahx-Ub-VS probe labelling,[16]; compound concentration: 50uM,0.0166
same,log2 ratio of Biotin-Ahx-Ub-VS probe labelling,[16]; compound concentration: 200uM,-1.12 (active)
same,log2 ratio of Biotin-Ahx-Ub-VS probe labelling,[17]; compound concentration: 50uM,-0.22
same,log2 ratio of Biotin-Ahx-Ub-VS probe labelling,[17]; compound concentration: 200uM,-0.641
same,log2 ratio of Biotin-Ahx-Ub-VS probe labelling,[18]; compound concentration: 50uM,-0.291
same,log2 ratio of Biotin-Ahx-Ub-VS probe labelling,[18]; compound concentration: 200uM,-1.43 (active)
same,log2 ratio of Biotin-Ahx-Ub-VS probe labelling,[19]; compound concentration: 50uM,0.0547
same,log2 ratio of Biotin-Ahx-Ub-VS probe labelling,[19]; compound concentration: 200uM,-0.255
UCHL1 (UniProt P09936),log2 ratio of Biotin-Ahx-Ub-VS probe labelling,[1]; compound concentration: 50uM,-0.0927
same,log2 ratio of Biotin-Ahx-Ub-VS probe labelling,[1]; compound concentration: 200uM,0.068
same,log2 ratio of Biotin-Ahx-Ub-VS probe labelling,[2]; compound concentration: 50uM,-0.207
same,log2 ratio of Biotin-Ahx-Ub-VS probe labelling,[2]; compound concentration: 200uM,-0.242
same,log2 ratio of Biotin-Ahx-Ub-VS probe labelling,[3]; compound concentration: 50uM,-0.16
same,log2 ratio of Biotin-Ahx-Ub-VS probe labelling,[3]; compound concentration: 200uM,-0.504
same,log2 ratio of Biotin-Ahx-Ub-VS probe labelling,[4]; compound concentration: 50uM,-0.114
same,log2 ratio of Biotin-Ahx-Ub-VS probe labelling,[4]; compound concentration: 200uM,0.145
same,log2 ratio of Biotin-Ahx-Ub-VS probe labelling,[5]; compound concentration: 50uM,0.105
same,log2 ratio of Biotin-Ahx-Ub-VS probe labelling,[5]; compound concentration: 200uM,0.0647
same,log2 ratio of Biotin-Ahx-Ub-VS probe labelling,[6]; compound concentration: 0.78uM,-0.218
same,log2 ratio of Biotin-Ahx-Ub-VS probe labelling,[6]; compound concentration: 1.56uM,-0.0576
same,log2 ratio of Biotin-Ahx-Ub-VS probe labelling,[6]; compound concentration: 3.13uM,-0.283
same,log2 ratio of Biotin-Ahx-Ub-VS probe labelling,[6]; compound concentration: 6.25uM,-0.158
same,log2 ratio of Biotin-Ahx-Ub-VS probe labelling,[6]; compound concentration: 12.5uM,-0.19
same,log2 ratio of Biotin-Ahx-Ub-VS probe labelling,[6]; compound concentration: 25uM,-0.341
same,log2 ratio of Biotin-Ahx-Ub-VS probe labelling,[6]; compound concentration: 50uM,-0.22
same,log2 ratio of Biotin-Ahx-Ub-VS probe labelling,[6]; compound concentration: 100uM,-0.163
same,log2 ratio of Biotin-Ahx-Ub-VS probe labelling,[6]; compound concentration: 200uM,-0.254
same,log2 ratio of Biotin-Ahx-Ub-VS probe labelling,[7]; compound concentration: 0.78uM,-0.29
same,log2 ratio of Biotin-Ahx-Ub-VS probe labelling,[7]; compound concentration: 1.56uM,-0.214
same,log2 ratio of Biotin-Ahx-Ub-VS probe labelling,[7]; compound concentration: 3.13uM,-0.161
same,log2 ratio of Biotin-Ahx-Ub-VS probe labelling,[7]; compound concentration: 6.25uM,-0.154
same,log2 ratio of Biotin-Ahx-Ub-VS probe labelling,[7]; compound concentration: 12.5uM,-0.211
same,log2 ratio of Biotin-Ahx-Ub-VS probe labelling,[7]; compound concentration: 25uM,-0.116
same,log2 ratio of Biotin-Ahx-Ub-VS probe labelling,[7]; compound concentration: 50uM,-0.259
same,log2 ratio of Biotin-Ahx-Ub-VS probe labelling,[7]; compound concentration: 100uM,-0.155
same,log2 ratio of Biotin-Ahx-Ub-VS probe labelling,[7]; compound concentration: 200uM,-0.0847
same,log2 ratio of Biotin-Ahx-Ub-VS probe labelling,[8]; compound concentration: 0.78uM,-0.211
same,log2 ratio of Biotin-Ahx-Ub-VS probe labelling,[8]; compound concentration: 1.56uM,-0.304
